The results in this text go back to PubChem BioAssay (NCI).

Compounds without any hit were thinned out: in the full panel of roughly 79,000, 15% have a hit. Active and inactive are the calls of the source. No stated cut-off is given here; in the data, active means growth inhibition above about 70%; inactive means the rest. Where a SMILES comes first, the peptide text is derived from it. The star is where a group is joined. Cbz = O=C(OCc1ccccc1)*

A short description of the experiment: NCI Yeast Anticancer Drug Screen. Data for the mec2-1 strain (AID 157). The note with it: S. cerevisiae mec2-1 strain, at 50.0 µM, active compounds read high. The method in brief:
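Test agents were screened against the mec2-1 yeast strain, with defined DNA repair or cell cycle alteration. Growth was scored as inhibition against vehicle-only controls.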
Take `COC1OC(C)CC(O)C1O` (configuration not stated): the growth inhibition was -7.05% (inactive).

On to `COc1ccc(CC(=O)c2c(OC)c3c(c4c2OC(C)(C)CC4)OC(C)(C)CC3)cc1OC`, for which the growth inhibition was -14.8% (inactive). To `COc1ccc(N=C2C(=Nc3ccc(OC)cc3)N(S(=O)(=O)c3ccccc3)C(=S)N2c2ccc(OC)cc2)cc1` belongs -35% (inactive); to `CCc1ccccc1NC(=O)Sc1cccc(C)c1`, 27% (inactive); to `CC(C)(CO)N=Cc1ccc(Cl)c(Cl)c1`, -13.2% (inactive). On to `Cc1cc(Cl)ccc1OCCCC(=O)NC(Cc1c[nH]c2ccccc12)C(=O)O` (configuration not stated), for which the growth inhibition is 2.9% (inactive).

For the compound `O=C(Nc1nnc(C(F)(F)F)s1)c1c(F)cccc1F`, the growth inhibition is 16.7% (inactive).

Turning to `CCCCCCC(C)Cl` (configuration not stated), the growth inhibition is -6.05% (inactive). `CC(C)=CCC(C)c1ccccn1` (configuration not stated): the growth inhibition is 5.5% (inactive). With `CC(NC(=O)C(Cc1ccc(O)cc1)NC(=O)C(C)NC(=O)OCc1ccccc1)C(=O)O` (stereo not drawn) (Cbz-Ala-Tyr-Ala-OH; configuration not given here), the growth inhibition was 13.3% (inactive). On to `N=C(N)c1ccncc1`, for which the growth inhibition was 5.75% (inactive). `CC12CC3CC(C)(C1)CC(N=[N+]=[N-])(C3)C2`: the growth inhibition was -9.6% (inactive).

As to `CC(C)(C)c1cc(Br)c(O)c(CN(Cc2cc(C(C)(C)C)cc(Br)c2O)C2CCCCC2)c1`, the growth inhibition was -24.9% (inactive). To `CCOC(=O)/C(=N/Nc1ccc(C)cc1)N1C(=S)C=C(C)NN(C)C1=S` belongs 4% (inactive).

As to `OC1CCC(c2ccccc2)CC1` (configuration not stated), the growth inhibition is 11.8% (inactive). To `O=C(N/N=C/C=C/c1ccccc1)c1ccccc1O` belongs 43% (inactive); to `O=C(CN1CCCCC1)c1ccc(CCc2ccc(C(=O)CN3CCCCC3)cc2)cc1`, 11.3% (inactive).
